Measurements as given in PubChem BioAssay (NCATS).
Values joined by “and” are separate entries in the source; they are usually repeats but may differ in a detail not shown here. Equal values may be shown once. Results filed as inconclusive are left out. Entries that show only a call come without a potency. Active and inactive are the calls of the source. Calls come from the whole dose curve; as a rule, active = well fitted inhibition curve with a large enough effect; inconclusive = small, poorly fitted or top-dose-only effect; inactive = flat fitted curve, though single readings scatter.

tested on: CP237; assay: qHTS profiling for inhibitors of Plasmodium falciparum proliferation (AID 504749); note: nearly all actives have a fitted effect of over 60% in size; conditions: P. falciparum in erythrocytes, SYBR Green DNA, 72 h; series mostly up to 28.7 µM
How it was run: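 Each compound contacts P. falciparum-infected red blood cells for 72 h at 37 C; lysis buffer (Tris, EDTA, saponin, Triton X, SYBR Green I) is added and fluorescence measured next morning; values normalized to controls.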
Potency is the fitted concentration of half-maximal effect.

Row | Structure (SMILES) | Potency
1 | C[C@@H](Cc1ccccc1)NCCC(c1ccccc1)c1ccccc1 | inactive
2 | CCN(CC)C(=O)/C(Cl)=C(\C)OP(=O)(OC)OC | inactive
3 | CNC(=O)Oc1ccccc1C(=O)Nc1ccccc1 | inactive
4 | C=CCN=C=S | inactive
5 | N#CC(C#N)=Cc1cc(O)c(O)c(O)c1 | 8.91 µM (active)
6 | COc1ccc2c(c1OC)C(=O)OC2C1c2cc3c(cc2CCN1C)OCO3 (configuration not stated) | inactive
7 | CCC1(c2ccccc2)C(=O)NC(=O)N(C)C1=O (configuration not stated) | inactive
8 | CC(N)Cc1ccc(O)cc1 (configuration not stated) | inactive
9 | CCOc1ccc2c3c1O[C@H]1[C@@H](O)C=C[C@H]4[C@@H](C2)N(C)CC[C@@]341 | inactive
10 | O=[N+]([O-])c1ccccc1 | inactive
11 | Oc1cc(Cl)c(Cl)cc1Cl | inactive
12 | CN1CCCC(=C(c2cccs2)c2cccs2)C1 | 4.47 µM (active)
13 | C/C(=C\c1csc(C)n1)[C@@H]1C[C@@H]2O[C@]2(C)CCC[C@H](C)[C@H](O)[C@@H](C)C(=O)C(C)(C)[C@@H](O)CC(=O)O1 | 0.0016 µM (active)
14 | O[C@H]1[C@H]2[C@H](O)CCCN2C[C@H]1O | inactive
15 | O=c1[nH]c(=O)n(Cl)c(=O)n1Cl | inactive
16 | CNC1(c2ccccc2Cl)CCCCC1=O (configuration not stated) | 8.91 µM (active) and 7.94 µM (active)

Row | Structure (SMILES) | Potency
17 | O=C(NCNC(=O)NC1C(=O)NC(=O)N1CO)NC1C(=O)NC(=O)N1CO (configuration not stated) | inactive
18 | CNC(=O)OCC[N+](C)(C)C | inactive
19 | CCCN1CCCC2Cc3[nH]ncc3CC21 (configuration not stated) | inactive
20 | c1ccc(C2(N3CCCC3)CCCCC2)cc1 | 11.2 µM (active)
21 | Oc1cccc[c]1[Hg][Cl] | 10 µM (active)
22 | CCC1(c2ccccc2)C(=O)NC(=O)NC1=O | inactive
23 | C=CCC1(C(C)CCC)C(=O)N=C(S)NC1=O (configuration not stated) | inactive
24 | COc1ccc2c3c1O[C@H]1C(=O)CC[C@H]4[C@@H](C2)N(C)CC[C@]314 | inactive
25 | CN1C2CCC1CC(OC(c1ccccc1)c1ccc(Cl)cc1)C2 (configuration not stated) | 11.2 µM (active)
26 | C[C@]12CCC(=O)C[C@@H]1CC[C@@H]1[C@@H]2CC[C@]2(C)[C@@H](O)CC[C@@H]12 | inactive
27 | c1cc2c(c(NC3=NCCN3)c1)CCCC2 | inactive
28 | F/C(COc1ccc2c(c1)[nH]c1ccccc12)=C1/CN2CCC1CC2 | 6.31 µM (active)
29 | CCOP(=O)(OCC)O/C(=C/Cl)c1ccc(Cl)cc1Cl | inactive
30 | [O]=[Cr](=[O])([OH])[O][Cr](=[O])(=[O])[OH] | 11.2 µM (active)
31 | Clc1ccccc1Cl | inactive
32 | C=CCN(C1=NCCN1)c1c(Cl)cccc1Cl | inactive
